{"source": "PubChem BioAssay AID1832", "about": "(Broad Institute, 2009)", "note": "Hit rate of the full screen: of about 300,000 compounds, about 1,100 (0.37%) were called active.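 How the source made its calls: active means inhibition past about -25% in most replicates, and total fluorescence under double the plate's negative control median (limit read from the data); inconclusive means replicates evenly split on the limit, or fluorescence at least double controls; inactive means too little inhibition in most replicates.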 For the sample, actives were picked, then their nearest neighbours and some compounds at random.", "data": [{"biological_target": "Zinc finger protein mex-5 (Caenorhabditis elegans) (UniProt Q9XUB2)", "sequence (Q9XUB2 whole entry, looked up)": "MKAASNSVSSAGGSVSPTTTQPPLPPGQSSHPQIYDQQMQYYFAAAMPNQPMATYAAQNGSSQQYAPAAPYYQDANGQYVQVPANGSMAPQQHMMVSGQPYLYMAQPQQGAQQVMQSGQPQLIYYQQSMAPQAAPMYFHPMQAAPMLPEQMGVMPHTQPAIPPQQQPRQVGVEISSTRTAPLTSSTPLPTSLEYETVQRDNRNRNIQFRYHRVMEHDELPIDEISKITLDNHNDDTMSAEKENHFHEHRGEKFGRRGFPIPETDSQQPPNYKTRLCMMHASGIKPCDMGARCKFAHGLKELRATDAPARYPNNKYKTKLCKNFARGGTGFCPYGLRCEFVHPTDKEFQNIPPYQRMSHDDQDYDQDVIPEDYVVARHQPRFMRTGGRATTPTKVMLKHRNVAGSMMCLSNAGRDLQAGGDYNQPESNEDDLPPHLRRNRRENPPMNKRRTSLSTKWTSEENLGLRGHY", "test": "MEX-5 zinc finger RNA-binding disruptors – biochemical, C. elegans, fluorescence polarization, MLPCN library, primary screen (AID 1832);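 further: 0% = DMSO and -100% = 5 µM competing unlabeled TCR2 RNA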", "details": "MEX-5/FITC-TCR2 RNA binding, at 10 µM, stronger effect = lower value", "values": [{"smiles": "Cc1nonc1C1CCCN1Cc1nc(-c2ccc(F)cc2F)oc1C", "note": "(configuration not stated)", "activity score (negative = inhibition of binding)": "-2.15% (inactive)"}, {"smiles": "O=C(Nc1cccc2c1N(C(=O)c1ccco1)CCC2)c1ccco1", "activity score (negative = inhibition of binding)": "-0.00473% (inactive)"}, {"smiles": "CCOC(=O)COc1cc(O)c2c(=O)cc(-c3ccccc3)oc2c1", "activity score (negative = inhibition of binding)": "0.422% (inactive)"}, {"smiles": "O=C(CNC(=O)Cc1ccccc1)N=Nc1c(O)[nH]c2ccc(Br)cc12", "activity score (negative = inhibition of binding)": "0.589% (inactive)"}, {"smiles": "Cc1cc(C(=O)Nc2c(C)n(C)n(-c3ccccc3)c2=O)cs1", "activity score (negative = inhibition of binding)": "2.16% (inactive)"}, {"smiles": "O=C(C1=C(O)C(=O)N(Cc2ccccc2)C1c1ccco1)c1ccco1", "note": "(configuration not stated)", "activity score (negative = inhibition of binding)": "0.4% (inactive)"}, {"smiles": "CCN1C(=O)c2cccc3c(N)ccc1c23", "activity score (negative = inhibition of binding)": "1.15% (inactive)"}, {"smiles": "Cc1cc(=O)oc2cc(NC(=O)C3CC(=O)N(Cc4ccccc4)C3)ccc12", "note": "(configuration not stated)", "activity score (negative = inhibition of binding)": "-4.23% (inactive)"}, {"smiles": "Nc1ccc2nc3c(=O)[nH]c(=S)[nH]c3nc2c1", "activity score (negative = inhibition of binding)": "-47.2% (active)"}, {"smiles": "CC(C)(C)OC(=O)N1CCC(C(=O)NNC(=O)c2ccc(Cl)cc2Cl)CC1", "activity score (negative = inhibition of binding)": "0.105% (inactive)"}, {"smiles": "C/[N+]([O-])=C\\c1ccc([N+](=O)[O-])o1", "activity score (negative = inhibition of binding)": "-3.97% (inactive)"}, {"smiles": "COc1cccc(NC(=O)CSc2nnc(-c3cccnc3)o2)c1", "activity score (negative = inhibition of binding)": "-0.46% (inactive)"}, {"smiles": "COc1ccc2c(C)c(CCC(=O)NC3CC3)c(=O)oc2c1C", "activity score (negative = inhibition of binding)": "-3.04% (inactive)"}, {"smiles": "Cc1ccc(Cn2c(=N)c(S(=O)(=O)c3ccc(C)cc3)cc3c(=O)n4ccccc4nc32)cc1", "activity score (negative = inhibition of binding)": "6.5% (inactive)"}, {"smiles": "COc1ccc(CCNS(=O)(=O)c2cc3c(cc2C)NC(=O)CO3)cc1OC", "activity score (negative = inhibition of binding)": "0.926% (inactive)"}, {"smiles": "O=C1c2ccccc2C(Nc2ccc3c(c2)OCCO3)N1Cc1ccco1", "note": "(configuration not stated)", "activity score (negative = inhibition of binding)": "-1.03% (inactive)"}, {"smiles": "O=C(/C=C/c1ccc([N+](=O)[O-])o1)NNC(=O)c1ccc(F)cc1", "activity score (negative = inhibition of binding)": "-26.8% (active)"}, {"smiles": "O=C(C1=C(O)C(=O)N(Cc2ccccc2)C1c1cccnc1)c1ccco1", "note": "(configuration not stated)", "activity score (negative = inhibition of binding)": "-1.21% (inactive)"}, {"smiles": "O=C(c1ccc(F)cc1)n1c(=S)nc2ccccn21", "activity score (negative = inhibition of binding)": "0.662% (inactive)"}, {"smiles": "Cc1nc(CN(C)C(=O)CC2C(=O)NCCN2Cc2ccc(F)cc2)cs1", "note": "(configuration not stated)", "activity score (negative = inhibition of binding)": "-3.2% (inactive)"}, {"smiles": "COc1ccc(C(=O)c2c(C)c(CCC#N)n3ccccc23)c(OC)c1", "activity score (negative = inhibition of binding)": "-2.13% (inactive)"}, {"smiles": "CCOc1ncccc1C(=O)NCCc1ccc(OC)cc1", "activity score (negative = inhibition of binding)": "-0.435% (inactive)"}, {"smiles": "c1ccc2c(c1)CCc1snnc1-2", "activity score (negative = inhibition of binding)": "2.39% (inactive)"}, {"smiles": "COc1ccc(Cn2c(-c3ccc(Cl)cc3)c[n+]3ccccc23)cc1", "activity score (negative = inhibition of binding)": "2.75% (inactive)"}, {"smiles": "CN1c2ccc(C=O)c3c(C=O)ccc(c23)N(C)C1(C)C", "activity score (negative = inhibition of binding)": "-35.3% (active)"}, {"smiles": "NS(=O)(=O)c1ccc(NC(=O)/C=C/c2ccccc2Cl)cc1", "activity score (negative = inhibition of binding)": "-0.539% (inactive)"}, {"smiles": "CC(=O)n1c(C=Nc2ccccc2)c(O)c2ccccc21", "activity score (negative = inhibition of binding)": "-52.6% (active)"}, {"smiles": "CCOC(=O)c1sc2nc(CSc3ccccc3)[nH]c(=O)c2c1C", "activity score (negative = inhibition of binding)": "3.85% (inactive)"}, {"smiles": "CCOC(=O)N1CCC(NC(=O)C(NS(=O)(=O)c2ccc3c(c2)CCN3C(=O)CC)C(C)C)CC1", "note": "(configuration not stated)", "activity score (negative = inhibition of binding)": "-1.98% (inactive)"}, {"smiles": "COc1ccc(CNC(=O)c2cc3c(=O)n4ccccc4nc3n(CC3CCCO3)c2=N)cc1", "note": "(configuration not stated)", "activity score (negative = inhibition of binding)": "-4.96% (inactive)"}, {"smiles": "O=C(N/N=C/c1ccc([N+](=O)[O-])cc1)C(=O)N1CCCC1", "activity score (negative = inhibition of binding)": "-0.216% (inactive)"}, {"smiles": "ON=C1/C(=N\\O)CC2(C/C1=N/O)OCCO2", "activity score (negative = inhibition of binding)": "-31.5% (active)"}, {"smiles": "COc1ccc(/C=C/C(=O)c2ccc(NS(=O)(=O)c3ccc(C)cc3)cc2)cc1O", "activity score (negative = inhibition of binding)": "-0.65% (inactive)"}, {"smiles": "Cn1c(Nc2ccccc2)cc(=O)n(C)c1=O", "activity score (negative = inhibition of binding)": "-3.14% (inactive)"}, {"smiles": "O=C(Cn1nc(C(=O)O)c2ccccc2c1=O)Nc1ccc(F)cc1", "activity score (negative = inhibition of binding)": "-2.04% (inactive)"}, {"smiles": "N#C[C@]1(S(=O)(=O)c2ccccc2)C[C@@H]2ON=C(c3cccc(Br)c3)[C@@H]2C1", "activity score (negative = inhibition of binding)": "1.51% (inactive)"}, {"smiles": "CCn1c(=N)c(S(=O)(=O)c2ccc(F)cc2)cc2c(=O)n3ccccc3nc21", "activity score (negative = inhibition of binding)": "-29.2% (active)"}, {"smiles": "C=CCn1cc(Cl)cc(C(=O)Nc2ccccc2)c1=O", "activity score (negative = inhibition of binding)": "-0.689% (inactive)"}, {"smiles": "CN1CCN(/N=C/c2ccc(-c3ccc([N+](=O)[O-])cc3)o2)CC1", "activity score (negative = inhibition of binding)": "2.18% (inactive)"}, {"smiles": "CNC(=O)/C(C#N)=C/c1c(F)cccc1Cl", "activity score (negative = inhibition of binding)": "0.288% (inactive)"}, {"smiles": "CC(=O)Nc1ccc(Nc2nc3c(S(=O)(=O)c4ccc(C)c(C)c4)nnn3c3ccccc23)cc1", "activity score (negative = inhibition of binding)": "-3.46% (inactive)"}, {"smiles": "S=c1[nH]nc2c3c4c(sc3ncn12)CCCC4", "activity score (negative = inhibition of binding)": "0.932% (inactive)"}, {"smiles": "Cc1nn(C(C)C(=O)N2CCOCC2)c(=O)c2nn(-c3ccccc3)c(C)c12", "note": "(configuration not stated)", "activity score (negative = inhibition of binding)": "-34.7% (active)"}, {"smiles": "CCCn1c(O)c(CN2CCCC(C)C2)c(C)c(C#N)c1=O", "note": "(configuration not stated)", "activity score (negative = inhibition of binding)": "-33.7% (active)"}, {"smiles": "COc1ccc(C(=O)/C=C/c2ccc(-c3ccccc3)cc2)cc1CSCC(=O)O", "activity score (negative = inhibition of binding)": "-31.8% (active)"}, {"smiles": "NC(=O)c1nsc(C(=O)N(CCCN2CCOCC2)C(C(=O)NC2CCCCC2)c2ccc(Cl)cc2)c1N", "note": "(configuration not stated)", "activity score (negative = inhibition of binding)": "-0.973% (inactive)"}, {"smiles": "CCCCCCn1c(CN2CCCC(C)C2)nc2c1c(=O)n(C)c(=O)n2C", "note": "(configuration not stated)", "activity score (negative = inhibition of binding)": "-0.485% (inactive)"}, {"smiles": "O=C(C1=C(O)C(=O)N(c2ncccn2)C1c1cccs1)c1ccco1", "note": "(configuration not stated)", "activity score (negative = inhibition of binding)": "-42.2% (active)"}, {"smiles": "CC(C)Cc1nnc(NC(=O)CCc2ccccc2)s1", "activity score (negative = inhibition of binding)": "-0.0404% (inactive)"}, {"smiles": "Cc1c(CN2CCCCC2)c(O)n(CCO)c(=O)c1C#N", "activity score (negative = inhibition of binding)": "-12.5% (inactive)"}, {"smiles": "O=C(COC(=O)c1ccc(F)cc1F)Nc1ncccn1", "activity score (negative = inhibition of binding)": "-8.66% (inactive)"}, {"smiles": "CCCCN(C(=O)c1ccc(OC(F)(F)F)cc1)c1c(N)n(CCC)c(=O)[nH]c1=O", "activity score (negative = inhibition of binding)": "1.98% (inactive)"}, {"smiles": "O=c1[nH]c(CN2CCOCC2)nc2scc(-c3ccccc3)c12", "activity score (negative = inhibition of binding)": "1.42% (inactive)"}, {"smiles": "CCN(CC(=O)Nc1ccc2c(c1)OCCO2)Cc1cc(=O)oc2cc(C)c(C)cc12", "activity score (negative = inhibition of binding)": "-1.63% (inactive)"}, {"smiles": "O=C1N/C(=C/c2cccn2-c2ccccc2)C(=O)N1c1cccc(Cl)c1", "activity score (negative = inhibition of binding)": "3.72% (inactive)"}, {"smiles": "Oc1ccc(-c2onc3ccc(Cl)cc23)cc1", "activity score (negative = inhibition of binding)": "-1.78% (inactive)"}, {"smiles": "COC(C(=O)NCc1ccccc1C)c1ccccc1", "note": "(configuration not stated)", "activity score (negative = inhibition of binding)": "-0.406% (inactive)"}, {"smiles": "Cc1cc(NS(=O)(=O)c2ccc(NC(=S)NC(=O)c3ccc(F)cc3Cl)cc2)no1", "activity score (negative = inhibition of binding)": "-0.765% (inactive)"}, {"smiles": "CCOc1ccc(N=Cc2c(O)n(-c3cccc(C)n3)c(=O)c3ccccc23)cc1", "activity score (negative = inhibition of binding)": "-1.96% (inactive)"}, {"smiles": "CCCNC(=O)N1CCC(c2ccc3c(c2)OCO3)CC1", "activity score (negative = inhibition of binding)": "2.15% (inactive)"}, {"smiles": "COC(=O)c1ccc(COc2ccc(/C=C/C(=O)c3ccc(OC)c(CSCC(=O)O)c3)cc2OC)cc1", "activity score (negative = inhibition of binding)": "-5.72% (inactive)"}, {"smiles": "Cc1ccoc1C(=O)Nc1cccc(Oc2ccccc2)c1", "activity score (negative = inhibition of binding)": "-2.34% (inactive)"}, {"smiles": "CCCCN(CC)CCCNC(=O)c1ccc(CSc2nc3ccncc3[nH]2)cc1", "activity score (negative = inhibition of binding)": "1.01% (inactive)"}, {"smiles": "N#CC1=C(N)C(C#N)(C#N)[C@H](c2ccsc2)[C@H]2COCC=C12", "activity score (negative = inhibition of binding)": "-30.3% (active)"}, {"smiles": "COc1ccc(/C=C2\\SC(=S)N(CCCC(=O)NC3CCCC3)C2=O)cc1OC", "activity score (negative = inhibition of binding)": "-48.2% (active)"}, {"smiles": "O=S(=O)(c1ccccc1)N1CCC(c2ccccc2)CC1", "activity score (negative = inhibition of binding)": "-0.204% (inactive)"}, {"smiles": "Cc1ccnc(NC(=O)c2ccc(Cl)c([N+](=O)[O-])c2)c1", "activity score (negative = inhibition of binding)": "-0.216% (inactive)"}]}]}
